# Measured values from PubChem BioAssay (EPA / NIEHS).
# Calls of active or inactive are those of the source. The calls were made as follows, unless noted: active = hit-call score of the fitted dose curve at least 0.9, where 1 is the maximum; inactive = score below 0.9.
# Key:
# [1] = biological target: Peroxisome proliferator-activated receptor gamma (Homo sapiens) (UniProt P37231); assay: OT_PPARg_PPARgSRC1_1440: Odyssey Thera (OT) 24-hour Protein-Complementation Assay for Peroxisome Proliferator-activated Receptor Gamma/ SRC-1 Co-activator (AID 2283388; active = hit-call score of the fitted dose curve at least 0.9, where 1 is the maximum)
# Summary of the method: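 HEK293T transiently transfected with PPARg/SRC-1 split-Venus YFP fusions 48 h before dosing, then treated 24 h at 37C. Fixed cells imaged; nuclear/cytoplasmic 488 nm fluorescence ratio, gain of signal versus DMSO.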
# [2] = read-out: Tumor necrosis factor receptor superfamily member 6 (Homo sapiens) (UniProt P25445); assay: LTEA_HepaRG_FAS: Life Technologies and Expression Analysis (LTEA) Assay for Fas cell surface death receptor (FAS) using HepaRG (AID 2283447); conditions: mRNA level, 48 h; actives raise or lower the signal
# Summary of the method: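 FAS transcript level was measured by TaqMan qRT-PCR against three housekeeping genes after 48 h chemical exposure. Cells were HepaRG, 0.5% DMSO vehicle, with a top concentration of 100 uM and half-log dilutions over eight points, in duplicate.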
# [3] = read-out: Fatty acid synthase (Homo sapiens) (UniProt P49327); assay: LTEA_HepaRG_FASN: Life Technologies and Expression Analysis (LTEA) Assay for Fatty Acid Synthase (FASN) using HepaRG (AID 2283448); conditions: mRNA level, 48 h; actives raise or lower the signal
# Summary of the method: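 Transcript-level assay: HepaRG liver cells are treated for 48 h across an eight-point range topping at 100 uM, and FASN mRNA, normalized to three housekeeping genes, is compared with DMSO controls in both directions.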
# [4] = read-out: Cyclin D2 (CCND2), CCND2 (gene 894); assay: LTEA_HepaRG_CCND2: Life Technologies and Expression Analysis (LTEA) Assay for Cyclin D2 (CCND2) using HepaRG (AID 2283449); conditions: mRNA level, 48 h; actives raise or lower the signal
# Summary of the method: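 Read-out is CCND2 mRNA level measured by qRT-PCR in human HepaRG liver cells and normalised to three housekeeping genes. Chemicals were applied for 48 h at up to 100 uM, with gain or loss fitted relative to 0.5% DMSO.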
# [5] = read-out: Cyclin Dependent Kinase Inhibitor 1A (CDKN1A), CDKN1A (gene 1026); assay: LTEA_HepaRG_CDKN1A: Life Technologies and Expression Analysis (LTEA) Assay for Cyclin Dependent Kinase Inhibitor 1A (CDKN1A) using HepaRG (AID 2283450); conditions: mRNA level, 48 h; actives raise or lower the signal
# Summary of the method: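 Differentiated HepaRG cells in serum-free induction medium, exposed 48 h in duplicate to eight half-log concentrations up to 100 uM in 0.5% DMSO. mRNA measured by TaqMan qRT-PCR, normalized to ACTB, GAPDH, POLR2A; bidirectional fit versus DMSO.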
# [6] = read-out: Cyclin D1 (CCND1), CCND1 (gene 595); assay: LTEA_HepaRG_CCND1: Life Technologies and Expression Analysis (LTEA) Assay for Cyclin D1 (CCND1) using HepaRG (AID 2283451); conditions: mRNA level, 48 h; actives raise or lower the signal;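 as to AC50: TaqMan qRT-PCR transcript level normalised to ACTB GAPDH and POLR2A housekeeping genes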
# Summary of the method: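 Differentiated HepaRG cells exposed 48 h in serum-free induction medium to eight half-log concentrations from 100 uM top, 0.5% DMSO, duplicates. CCND1 mRNA measured by Fluidigm TaqMan qRT-PCR, normalised to ACTB, GAPDH, POLR2A; bidirectional fit.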
# [7] = read-out: catalase (CAT), CAT (gene 847); assay: LTEA_HepaRG_CAT: Life Technologies and Expression Analysis (LTEA) Assay for catalase (CAT) using HepaRG (AID 2283452); conditions: mRNA level, 48 h; actives raise or lower the signal;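 as to AC50: TaqMan qRT-PCR signal normalized to ACTB GAPDH and POLR2A housekeeping genes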
# Summary of the method: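 Expression of CAT was quantified by TaqMan qRT-PCR with ACTB/GAPDH/POLR2A normalization after 48 h chemical exposure of HepaRG. Eight-point half-log series, top 100 uM, in 0.5% DMSO; gain or loss fitted against vehicle.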
# [8] = read-out: flavin-containing dimethylaniline monooxygenases 3 (FMO3), FMO3 (gene 2328); assay: LTEA_HepaRG_FMO3: Life Technologies and Expression Analysis (LTEA) Assay for flavin-containing dimethylaniline monooxygenases 3 (FMO3) using HepaRG (AID 2283453); conditions: mRNA level, 48 h; actives raise or lower the signal;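 as to AC50: FMO3 transcript by TaqMan qRT-PCR normalized to ACTB GAPDH and POLR2A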
# Summary of the method: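 HepaRG, 48 h exposure, 8-pt half-log series from 100 uM, 0.5% DMSO vehicle, duplicates; FMO3 transcript by Fluidigm TaqMan qRT-PCR, housekeeping-normalized; gain/loss fit vs DMSO.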
# [9] = read-out: Cytochrome P450 (CYP1A1), CYP1A1 (gene 1543); assay: LTEA_HepaRG_CYP1A1: Life Technologies and Expression Analysis (LTEA) Assay for Cytochrome P450 (CYP1A1) using HepaRG (AID 2283454); conditions: mRNA level, 48 h; actives raise or lower the signal
# Summary of the method: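 Differentiated human HepaRG cells, after 48 h plating, exposed in duplicate for 48 h in serum-free induction medium to 8 half-log concentrations up to 100 uM in 0.5% DMSO. CYP1A1 mRNA by qRT-PCR, normalized to ACTB/GAPDH/POLR2A; bidirectional fit versus DMSO.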
# [10] = read-out: CFLAR gene, CFLAR (gene 8837); assay: LTEA_HepaRG_CFLAR: Life Technologies and Expression Analysis (LTEA) Assay for CFLAR gene using HepaRG (AID 2283455); conditions: mRNA level, 48 h; actives raise or lower the signal
# Summary of the method: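 HepaRG, 48 h exposure, 8-pt conc-response (100 uM top, half-log), 0.5% DMSO vehicle, duplicates. CFLAR expression by qRT-PCR; ACTB/GAPDH/POLR2A normalization; gain or loss fit vs DMSO baseline.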
# [11] = read-out: Forkhead box O1 (FOXO1), FOXO1 (gene 2308); assay: LTEA_HepaRG_FOXO1: Life Technologies and Expression Analysis (LTEA) Assay for Forkhead box O1 (FOXO1) using HepaRG (AID 2283456); conditions: mRNA level, 48 h; actives raise or lower the signal
# Summary of the method: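 Readout is FOXO1 transcript level by multiplexed qRT-PCR against three housekeeping genes, curve-fitted in both directions relative to 0.5% DMSO vehicle. Human HepaRG cultures received chemicals for 48 h, up to 100 uM in half-log steps.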
# [12] = CEETOX_H295R_OHPREG: CeeTox H295R High-throughput Steroidogenesis Assay for OH-Pregnenolone (OHPREG) (AID 2283434); conditions: actives raise or lower the signal
# Summary of the method: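 Hormone levels in spent medium were measured by tandem mass spectrometry following liquid-liquid extraction. Cells (H295R) had been forskolin-stimulated (10 uM, 48 h) before a 48 h chemical exposure at 0.1% DMSO, with activity fitted in both directions against DMSO.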
# [13] = CEETOX_H295R_OHPROG: CeeTox H295R High-throughput Steroidogenesis Assay for OH-Progesterone (OHPROG) (AID 2283435); conditions: actives raise or lower the signal
# Summary of the method: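 Secreted 17alpha-hydroxyprogesterone is read by tandem MS from media of forskolin-primed H295R cells dosed with chemical for 48 h. Activity is fitted in both directions against DMSO baseline; cytotoxic concentrations are re-tested diluted.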
# [14] = CEETOX_H295R_PROG: CeeTox H295R High-throughput Steroidogenesis Assay for Progesterone (PROG) (AID 2283442); conditions: actives raise or lower the signal
# Summary of the method: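 H295R adrenal cells prestimulated 48 h with 10 uM forskolin, then exposed 48 h to test chemical in 0.1% DMSO. Progesterone in medium quantified by HPLC-MS/MS after MTBE extraction; viability checked by MTT in same wells.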
# Chain of Peroxisome proliferator-activated receptor gamma (Homo sapiens) (P37231 whole entry, looked up, the tested form may be a part): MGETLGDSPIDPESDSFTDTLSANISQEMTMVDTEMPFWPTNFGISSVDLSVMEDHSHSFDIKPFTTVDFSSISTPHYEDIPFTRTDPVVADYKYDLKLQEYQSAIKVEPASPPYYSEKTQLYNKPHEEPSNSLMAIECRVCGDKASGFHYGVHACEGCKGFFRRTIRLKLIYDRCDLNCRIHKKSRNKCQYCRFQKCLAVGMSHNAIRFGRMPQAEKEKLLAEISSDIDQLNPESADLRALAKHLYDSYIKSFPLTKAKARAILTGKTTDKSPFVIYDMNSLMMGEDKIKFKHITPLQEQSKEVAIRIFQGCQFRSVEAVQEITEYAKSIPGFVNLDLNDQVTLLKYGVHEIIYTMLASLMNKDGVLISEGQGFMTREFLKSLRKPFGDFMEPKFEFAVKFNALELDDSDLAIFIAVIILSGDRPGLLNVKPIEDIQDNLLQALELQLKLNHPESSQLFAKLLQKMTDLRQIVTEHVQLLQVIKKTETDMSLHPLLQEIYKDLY
# Chain of Fatty acid synthase (Homo sapiens) (P49327 whole entry, looked up): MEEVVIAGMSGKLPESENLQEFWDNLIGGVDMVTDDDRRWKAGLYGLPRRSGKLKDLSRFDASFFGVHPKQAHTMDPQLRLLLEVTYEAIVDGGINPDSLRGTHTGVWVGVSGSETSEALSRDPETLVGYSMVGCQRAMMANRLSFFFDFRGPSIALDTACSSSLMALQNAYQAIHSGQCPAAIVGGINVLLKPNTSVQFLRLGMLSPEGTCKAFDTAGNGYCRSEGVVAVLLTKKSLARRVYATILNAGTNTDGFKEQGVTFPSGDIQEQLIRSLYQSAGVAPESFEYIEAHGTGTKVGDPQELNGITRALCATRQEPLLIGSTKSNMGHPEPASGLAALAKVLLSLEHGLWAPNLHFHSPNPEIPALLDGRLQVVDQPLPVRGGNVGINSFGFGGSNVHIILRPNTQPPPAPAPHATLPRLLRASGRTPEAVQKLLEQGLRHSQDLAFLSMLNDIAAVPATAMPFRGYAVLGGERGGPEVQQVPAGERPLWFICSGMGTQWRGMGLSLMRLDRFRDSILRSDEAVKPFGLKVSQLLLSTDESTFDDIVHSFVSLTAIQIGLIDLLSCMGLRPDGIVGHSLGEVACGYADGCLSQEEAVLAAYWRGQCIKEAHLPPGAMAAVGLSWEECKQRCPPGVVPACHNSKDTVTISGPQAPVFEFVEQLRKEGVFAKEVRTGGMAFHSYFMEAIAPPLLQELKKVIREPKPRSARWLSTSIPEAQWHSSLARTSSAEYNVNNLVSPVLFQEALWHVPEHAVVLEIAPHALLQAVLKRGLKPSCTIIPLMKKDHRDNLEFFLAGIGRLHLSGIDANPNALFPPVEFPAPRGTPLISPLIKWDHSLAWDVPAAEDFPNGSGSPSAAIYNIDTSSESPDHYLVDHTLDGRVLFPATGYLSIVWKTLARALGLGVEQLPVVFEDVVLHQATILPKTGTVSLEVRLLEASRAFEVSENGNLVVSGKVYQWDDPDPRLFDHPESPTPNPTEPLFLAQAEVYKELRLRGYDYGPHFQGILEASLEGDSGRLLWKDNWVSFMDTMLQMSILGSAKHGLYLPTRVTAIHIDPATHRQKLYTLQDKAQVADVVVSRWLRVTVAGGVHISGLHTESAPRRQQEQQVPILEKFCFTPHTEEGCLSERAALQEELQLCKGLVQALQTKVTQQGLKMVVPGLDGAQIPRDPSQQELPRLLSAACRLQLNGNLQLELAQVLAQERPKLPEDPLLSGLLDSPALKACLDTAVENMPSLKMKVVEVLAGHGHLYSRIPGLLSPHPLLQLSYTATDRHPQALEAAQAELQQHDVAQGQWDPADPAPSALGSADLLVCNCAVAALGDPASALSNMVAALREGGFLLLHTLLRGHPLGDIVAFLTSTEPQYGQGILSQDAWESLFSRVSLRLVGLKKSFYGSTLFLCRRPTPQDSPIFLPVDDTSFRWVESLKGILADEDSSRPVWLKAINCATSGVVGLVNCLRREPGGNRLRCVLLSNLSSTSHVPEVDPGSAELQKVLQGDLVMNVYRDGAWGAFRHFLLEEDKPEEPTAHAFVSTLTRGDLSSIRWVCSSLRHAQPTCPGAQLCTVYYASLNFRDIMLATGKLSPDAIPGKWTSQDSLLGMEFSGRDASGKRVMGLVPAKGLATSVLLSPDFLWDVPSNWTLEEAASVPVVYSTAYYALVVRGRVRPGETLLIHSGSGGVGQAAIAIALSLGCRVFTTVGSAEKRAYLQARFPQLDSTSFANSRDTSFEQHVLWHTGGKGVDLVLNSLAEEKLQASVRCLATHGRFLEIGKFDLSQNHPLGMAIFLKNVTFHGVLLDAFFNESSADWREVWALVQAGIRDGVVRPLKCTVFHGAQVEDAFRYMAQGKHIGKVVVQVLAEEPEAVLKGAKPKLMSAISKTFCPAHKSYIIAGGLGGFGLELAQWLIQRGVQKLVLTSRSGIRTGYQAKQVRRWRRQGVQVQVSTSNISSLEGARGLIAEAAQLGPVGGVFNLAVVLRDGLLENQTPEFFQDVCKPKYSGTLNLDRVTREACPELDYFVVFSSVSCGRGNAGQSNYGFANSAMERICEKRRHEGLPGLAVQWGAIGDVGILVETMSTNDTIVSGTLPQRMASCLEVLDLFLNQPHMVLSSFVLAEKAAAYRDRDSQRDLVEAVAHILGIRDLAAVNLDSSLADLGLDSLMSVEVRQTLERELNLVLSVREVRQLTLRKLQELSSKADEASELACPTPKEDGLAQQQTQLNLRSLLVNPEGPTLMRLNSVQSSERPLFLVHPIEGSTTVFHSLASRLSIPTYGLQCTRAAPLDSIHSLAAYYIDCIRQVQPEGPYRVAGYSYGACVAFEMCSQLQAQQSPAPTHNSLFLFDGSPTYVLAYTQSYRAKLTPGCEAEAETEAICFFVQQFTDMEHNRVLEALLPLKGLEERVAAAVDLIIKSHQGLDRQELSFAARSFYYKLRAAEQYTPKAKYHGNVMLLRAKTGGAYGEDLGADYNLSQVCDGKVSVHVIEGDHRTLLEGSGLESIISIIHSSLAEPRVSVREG
smiles,measurement,setting,value
CCN(CC)C(=O)c1cccc(C)c1,outcome,[1],inactive
same,outcome,[2],inactive
same,outcome,[3],inactive
same,outcome,[4],inactive
same,outcome,[5],inactive
same,outcome,[6],inactive
same,outcome,[7],inactive
same,outcome,[8],inactive
same,AC50,[9],50 µM (active)
same,outcome,[10],inactive
same,outcome,[11],inactive
C[C@]12CC[C@@H]3c4ccc(O)cc4C[C@@H](CCCCCCCCCS(=O)CCCC(F)(F)C(F)(F)F)[C@H]3[C@@H]1CC[C@@H]2O (stereo not given in full),outcome,[1],inactive
same,AC50,[2],0.0482 µM (active)
same,outcome,[3],inactive
same,AC50,[4],0.05 µM (active)
same,outcome,[5],inactive
same,AC50,[7],15.6 µM (active)
same,AC50,[8],44.4 µM (active)
same,outcome,[9],inactive
same,outcome,[10],inactive
same,AC50,[11],0.0681 µM (active)
OB(O)O,outcome,[1],inactive
same,outcome,[2],inactive
same,outcome,[3],inactive
same,outcome,[4],inactive
same,outcome,[5],inactive
same,outcome,[7],inactive
same,outcome,[8],inactive
same,outcome,[9],inactive
same,outcome,[10],inactive
same,outcome,[11],inactive
CCNc1nc(N)nc(Cl)n1,outcome,[12],inactive
same,outcome,[13],inactive
same,outcome,[14],inactive
same,outcome,[2],inactive
same,outcome,[3],inactive
same,outcome,[4],inactive
same,outcome,[5],inactive
same,outcome,[7],inactive
same,outcome,[8],inactive
same,outcome,[9],inactive
same,outcome,[10],inactive
same,outcome,[11],inactive
Cc1nn(C)c(Oc2ccccc2)c1C=NOCc1ccc(C(=O)OC(C)(C)C)cc1,outcome,[1],inactive
same,AC50,[2],8.31 µM (active)
same,outcome,[3],inactive
same,AC50,[5],6.99 µM (active)
same,AC50,[6],83.9 µM (active)
same,AC50,[7],2.16 µM (active)
same,AC50,[8],2.87 µM (active)
same,AC50,[9],19.6 µM (active)
same,outcome,[10],inactive
same,AC50,[11],2.81 µM (active)
COCCO,outcome,[1],inactive
same,outcome,[3],inactive
same,outcome,[5],inactive
same,outcome,[7],inactive
same,outcome,[8],inactive
same,outcome,[9],inactive
same,outcome,[10],inactive
same,outcome,[11],inactive
CCCCC(CC)COC(=O)c1ccccc1C(=O)O (stereo not given),outcome,[2],inactive
same,outcome,[3],inactive
same,outcome,[4],inactive
same,outcome,[5],inactive
same,outcome,[7],inactive
same,outcome,[8],inactive
same,AC50,[9],77.2 µM (active)
same,outcome,[10],inactive
same,outcome,[11],inactive
COC(=O)c1ccccc1C(=O)O,outcome,[1],inactive
same,outcome,[2],inactive
same,outcome,[3],inactive
same,outcome,[4],inactive
same,outcome,[5],inactive
same,outcome,[7],inactive
same,outcome,[8],inactive
same,outcome,[9],inactive
same,outcome,[10],inactive
same,outcome,[11],inactive
CCOC(=O)COc1cc(-n2ncc(C(F)(F)F)c(C)c2=O)c(F)cc1Cl,outcome,[1],inactive
same,outcome,[2],inactive
same,outcome,[3],inactive
same,outcome,[4],inactive
same,outcome,[5],inactive
same,outcome,[7],inactive
same,outcome,[8],inactive
same,AC50,[9],50 µM (active)
same,outcome,[10],inactive
same,outcome,[11],inactive
